The campaign covered roughly 65,000 compounds. About 2,100 (3.2%) showed an effect of 50% or more. The median lay at about -52%. Many of the other results were omitted from the sample, so strong results are more common in it than they were.
System: Plasmodium falciparum
Assay: Screen against P. falciparum Asexual Blood Stage (ABS), at 5uM
Assay type: functional, Dd2
Conditions: tested at 5 uM

Row | SMILES | INHIBITION
1 | CCc1cccc(N2CCC(NC(=O)C3CCC3)CC2)c1 | -52.2%
2 | COc1ccc(C2Nc3cc(Cl)ccc3C3=NCCN32)cc1OC (stereo not given) | 72.2%
3 | O=C(NCCN1CCOCC1)C(OC1CCCC1)c1ccccc1 (stereo not given) | -78%
4 | Cn1cc(Cl)cc1C(=O)N1CCCN(Cc2ccccc2)CC1 | 50.9%
5 | COC(=O)c1ccc(CNCc2cn(C)nc2C)cc1 | -133%
6 | c1cc(CNCC2CNc3ccnn3C2)cc(OC2CCCC2)n1 (stereo not given) | -58.6%
7 | CC1CN(Cc2cccnc2)CCN1c1ccc2nncn2n1 (stereo not given) | 10.1%
8 | O=C(NCCCn1ccnc1)NCC(c1ccco1)N1CCCC1 (stereo not given) | -96.3%
9 | CN(C)c1ncnc2c1CCN(CC1CCOCC1)CC2 | -55.1%
10 | Cc1cc(C)nc(N2CCCC(c3nccn3CCCN(C)C)C2)c1 (stereo not given) | 51.7%
11 | O=C(Nc1ccccc1)c1n[nH]c(-n2cnnc2)n1 | -64.6%
12 | CC1(C)CC(N(Cc2ccncc2)Cc2cccnc2)CC(C)(C)N1 | 25.7%
13 | COc1nc2ccn(CCNc3cc(C)ccn3)c(=O)c2cc1C#N | 51.7%
14 | COc1ccc(-c2csc3c2c(N)nc(=O)n3CCCN(C)C)cc1 | 54.2%
15 | CN1CCOC(CNCCOc2ccc(C#N)cc2)C1 (stereo not given) | -41.7%
16 | N#CC1(NC(=O)c2ccc(F)c(Br)c2)CCSC1 (stereo not given) | -155%
17 | CC1(C)CN=C(N2CCN(CCCN3CCOCC3)CC2)S1 | -67.2%
18 | Cc1ccccc1C(=O)N1C[C@@H]2CCN(c3cccnc3)C[C@@H]2C1 | -45.5%
19 | CC(C)n1ccnc1CN1CCCN(C(=O)c2cc(Cl)c[nH]2)CC1 | 39%
20 | CC(C)CNC(=O)CC1(Cn2cnnn2)CCCCC1 | -92.1%
21 | Cn1cccc1C(=O)N1CCO[C@H]2[C@H](OCc3cccnc3)CC[C@@H]21 | -57.2%
22 | COc1cc(N2CCC3(CC(=O)N(Cc4csc(C)n4)C3)C2)ncn1 (stereo not given) | -10.7%
23 | Cn1cc(CN2CCOCC3(CCN(C4CCOCC4)C3)C2)cn1 (stereo not given) | -41.5%
24 | Cc1cc(C)n(CC2CCCN2C(=O)c2c(C)noc2C)n1 (stereo not given) | -97.8%
25 | c1ccc(OCC2CC2)c(CNC2CCc3ncnn3C2)c1 (stereo not given) | 51.2%
26 | N#Cc1cc(C#N)c(SCC(=O)Nc2ccc(F)cc2)nc1N | 67.3%
27 | CO[C@H]1CCN(Cc2ccoc2)C[C@@H]1Cc1ccccc1 | 67.3%

Row | SMILES | INHIBITION
28 | CCN1CCN2CCCN(S(=O)(=O)c3ccc(C)cc3C)C2C1=O (stereo not given) | 64.3%
29 | CCN(CCO)C[C@@H]1CN(C(=O)c2ccc(C)s2)C[C@@H]1CO | -69.5%
30 | O=C(NCC1CCN(CCc2ccccc2)C1)c1cc(Cl)c[nH]1 (stereo not given) | 65.1%
31 | CCOc1ncccc1CNC(=O)c1c(C)oc(C)c1C | 58.4%
32 | COc1cc(C(=O)Nc2nc(C)no2)ccc1OC(F)F | -35.8%
33 | CN1CC2(CCN(c3nc(N)nc4c3CCNC4)CC2)OC1=O | -71.4%
34 | Cc1cc(CN(C)Cc2csc(-c3cccs3)n2)n[nH]1 | -130%
35 | CSc1ccc(C(=O)N2CCOCC2c2c(C)n[nH]c2C)o1 (stereo not given) | -159%
36 | Cc1nnc(N2CCCC3(CN(Cc4ccc(F)cc4)CCO3)C2)o1 (stereo not given) | -65.4%
37 | NCc1ccccc1Sc1ccc(O)cc1 | 56.7%
38 | CCC(C)C(=O)Nc1ccc(CCN2CCOCC2)cc1 (stereo not given) | -81%
39 | O=C(CCN1CCCCC1c1cc2ccccc2[nH]1)N1CCOCC1 (stereo not given) | 39.3%
40 | CN(Cc1nnc(C2CC2)n1C)S(=O)(=O)c1ccccc1C#N | -108%
41 | c1ccc(CN2Cc3nccn3CC(Cn3cccn3)C2)nc1 (stereo not given) | -16.2%
42 | COc1ccc2c(c1)C(NCCc1c(C)noc1C)CCCO2 (stereo not given) | 32.9%
43 | CCc1nc2c(c(NC3CCC3)n1)CCN(C(=O)CO)CC2 | -35.7%
44 | CC(C)c1nn(C)c(N(C)C)c1CNCc1cccnc1N(C)C | 21%
45 | CC(C)(C)c1ncc(C(=O)NCc2ccccc2CN2CCCC2)s1 | -23.4%
46 | CCN1CCN(c2ccc(F)cc2C(C)NCc2nc(C)no2)CC1 (stereo not given) | 7.98%
47 | Cc1noc(C)c1CN1CCCC(CN(C(=O)OC(C)(C)C)C(C)C)C1 (stereo not given) | 54.1%
48 | Cc1cc2ccccc2n1CCC(=O)N1CCCC2(CC1)CNC(=O)O2 (stereo not given) | 21.3%
49 | CCC(CNC1CCN(C(C)=O)CC1)Oc1cccc(C)c1 (stereo not given) | 53.2%
50 | c1ccc2oc(CCCN3CCCC3c3noc(C4CC4)n3)nc2c1 (stereo not given) | -21.2%
51 | CC(C)N(C)Cc1cnc2n1CCN(C(=O)Cc1ccsc1)C2 | -45.1%
52 | CC(=O)N1CCO[C@@H]2CN(S(=O)(=O)C3CC3)C[C@@H]2C1 | -114%
53 | COCCCNC(=O)CN(C)C(C)c1nc(C(C)C)no1 (stereo not given) | -119%
54 | Cc1cc(C2CCCN(CC(=O)N3CCc4ccccc43)C2)n[nH]1 (stereo not given) | -81.5%

Row | SMILES | INHIBITION
55 | Cc1c(C)n(-c2ccccn2)c2nc3c(c(N)c12)CCCC3 | 21.3%
56 | CCc1ncc(CN2C[C@@H]3C[C@@H](O)CN3C[C@@H]2Cc2ccccc2)cn1 | -55%
57 | O=C(C1CCOC1)N1CC2(CCN(c3ccccc3)C2)C1 (stereo not given) | -3.52%
58 | CCN1CCN(C2CCN(Cc3ncc(C(C)(C)C)o3)CC2)C1=O | 53.1%
59 | CCOCCCC(=O)NCC(c1ccccc1)N1CCc2sccc2C1 (stereo not given) | -59.8%
60 | CN(C)C(=O)N1CCC2(CCCN(CCOc3ccccc3)C2)C1 (stereo not given) | 40.1%
61 | Cc1c(C)n(CC(O)CN2CCC(O)CC2)c2c(Cl)cccc12 (stereo not given) | 44.9%
62 | CCc1ccccc1N1CC(c2nnc(N)s2)CC1=O (stereo not given) | -94.9%
63 | CC(=O)N1[C@H](CN(C)C)C[C@@H]2CN(C(=O)c3cccn3C)CC[C@@H]21 | 56.5%
64 | O=C1N(CCO)CCCC12CCN(Cc1nnc(C3CC3)o1)C2 (stereo not given) | -77.7%
65 | Cc1cc(NC(=O)NCC(O)c2ccc(F)cc2)n(C)n1 (stereo not given) | 18.3%
66 | Cc1cc(C(=O)Nc2ccc3oc(=O)n(CCN(C)C)c3c2)c(C)o1 | 8.61%
67 | CC(C)NC(=O)CN1CCC(c2cccc(F)c2)C1 (stereo not given) | 54.9%
68 | Cc1cc(N(C)CCCn2cccn2)nc(N)n1 | 26.7%
69 | CN1CCc2c1nc1c(c2N)CCC1 | -64.6%
70 | NC(=O)c1cc(C2CCCN(CCc3ccc4c(c3)CCO4)C2)n[nH]1 (stereo not given) | -88.6%
71 | CCOc1ccc(C(=O)CCC(=O)N(C)Cc2nc(C)c[nH]2)cc1C | -27.6%
72 | CN(Cc1cccc(OCCO)c1)Cc1cccc2ncccc12 | -10.8%
73 | CC(NCc1ccc(F)cc1)c1ccc(S(C)(=O)=O)cc1 (stereo not given) | -28.9%
74 | Cc1[nH]/c(=N\C(=O)c2csc(NCC(C)C)n2)sc1C | -31.9%
75 | Cc1ccccc1CN1C[C@@H](CN(C)CCO)[C@@H](CO)C1 | 7.46%
76 | CN1CCCCc2c1nc1c(c2N)CCCC1 | 63.8%
77 | CCCNCc1cc2c(C)cc(C)cc2n2c(=O)n(C)nc12 | -36.8%
78 | O=S1(=O)CCC(NCCn2cncc2-c2ccc3c(c2)CCCO3)C1 (stereo not given) | -91.4%
79 | CN(CCc1ccncc1)CCc1nccs1 | -102%
80 | CC(=O)N1CCC[C@@H](NCc2c[nH]c3ccccc23)[C@@H]1c1ccc(C)s1 | 14.4%
81 | CCOC1(C)C(=O)c2ccccc2N1Nc1ccccc1C(=O)CC (stereo not given) | -50.6%

Row | SMILES | INHIBITION
82 | Cc1ccnc(N2CCC(NCCOc3ccccc3)CC2)n1 | 13.8%
83 | CCc1nc(C2CCCN2Cc2nc3ccccc3o2)no1 (stereo not given) | -23.2%
84 | CN1CCN(Cc2ccncc2)C(=O)C12CCN(c1nccs1)CC2 | -78.4%
85 | NC(=O)CCNCc1c(Cl)cccc1N1CCCC1 | 66.4%
86 | COC[C@@H]1CC[C@H]2[C@H](CCN2S(=O)(=O)c2ccc(C)cc2)O1 | -3.1%
87 | O=C(COCCOc1ccccc1)NC1CCN(c2ncccn2)CC1 | -7.73%
88 | CN(C)C(=O)CN1CCCCC1c1nc(N)ncc1-c1ccccc1 (stereo not given) | -40.8%
89 | CC(C)N1CCC2(CC1)CC(CC(N)=O)c1ccc(F)cc12 (stereo not given) | -12.3%
90 | Cc1cc(F)ccc1CN1CCCC2(C1)OCCO2 | -67.8%
91 | CC(Cn1cncn1)NC(=O)N1CC2(CCCC2)c2ccccc21 (stereo not given) | -89%
92 | COc1cc(C2c3c(n[nH]c3C)N=C3COC(=O)C32)cc2c1OCO2 (stereo not given) | -31.7%
93 | Cc1nn(CC(C)C)c(N(C)C)c1CNCc1cccc2c1OCO2 | 29.4%
94 | CC(C)CNC(=O)[C@H]1C[C@H]2CN(C(=O)Nc3ccc(F)cc3)C[C@@H]1O2 | -5.8%
95 | O=C(NCC(=O)N1CCCc2ccccc21)c1c(O)cc(F)cc1F | -115%
96 | Fc1cccc(-n2ccc(CN3CCCC3Cn3cccn3)n2)c1 (stereo not given) | 4.96%
97 | Cc1cnccc1-c1cnn(CCNC(=O)c2ccccn2)c1C1CC1 | 40.2%
98 | COCC(=O)N1CCCC(COc2ccccc2C)C1 (stereo not given) | -71%
99 | CS(=O)(=O)CCN1CCN(c2ccc(Cl)cn2)CC1 | 0.0372%
100 | CCc1nc(C2CCCN2CCCS(=O)(=O)c2ccccc2)no1 (stereo not given) | 48.7%
101 | Cc1ccccc1OCn1ccc(C(=O)NCCN2CCOCC2)n1 | -44.8%
102 | CC(C)N(CCNc1nc(C2CCCC2)nc2c1cnn2C)C(C)C | 58.6%
103 | CCC(CN1CCCC1)NC(=O)Cc1c(C)[nH]c2cc(C)cc(C)c12 (stereo not given) | 61.6%
104 | CCN(Cc1cnn(C)c1)C[C@H]1CC[C@@H](Cc2ccc(OC)nc2)O1 | 4.73%
105 | CN1CCC(Oc2ccc(NC(=O)c3ccccc3Br)cc2)CC1 | -76%

— ChEMBL document CHEMBL4513216, “Probing the Open Global Health Chemical Diversity Library for Multistage-Active Starting Points for Next-Generation Antimalarials” (ACS Infect Dis, 2020)
